About 83,000 compounds went through this panel and 20% of them were active in at least one assay; those are over-represented in the sample as a whole.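 Compound tested at a single concentration for 48 hours in 96-well plates; a percent growth value below 10 was scored as active.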 Unmarked numbers belong to inactive results. The source made the active and inactive calls.
What was measured:
Assay in all cases: NCI-60 one-dose screen, 48 h (100 = growth as untreated, 0 = no growth, -100 = all killed)
Details in all cases: 10 µM unless noted
DU-145 prostate = tested on: DU-145 prostate
K-562 leukemia = tested on: K-562 leukemia
MALME-3M melanoma = tested on: MALME-3M melanoma
MDA-MB-231 breast = tested on: MDA-MB-231 breast
RXF 393 renal = tested on: RXF 393 renal
SF-268 CNS = tested on: SF-268 CNS
SF-295 CNS = tested on: SF-295 CNS
SF-539 CNS = tested on: SF-539 CNS
UACC-257 melanoma = tested on: UACC-257 melanoma
M14 melanoma = tested on: M14 melanoma
HCT-15 colon = tested on: HCT-15 colon
HT29 colon = tested on: HT29 colon
SNB-75 CNS = tested on: SNB-75 CNS
SNB-19 CNS = tested on: SNB-19 CNS
U251 CNS = tested on: U251 CNS
PC-3 prostate = tested on: PC-3 prostate
SK-MEL-5 melanoma = tested on: SK-MEL-5 melanoma
UACC-62 melanoma = tested on: UACC-62 melanoma
LOX IMVI melanoma = tested on: LOX IMVI melanoma
SK-MEL-28 melanoma = tested on: SK-MEL-28 melanoma

| Structure (SMILES) | growth (DU-145 prostate) | growth (K-562 leukemia) | growth (MALME-3M melanoma) | growth (MDA-MB-231 breast) | growth (RXF 393 renal) | growth (SF-268 CNS) | growth (SF-295 CNS) | growth (SF-539 CNS) | growth (UACC-257 melanoma) | growth (M14 melanoma) | growth (HCT-15 colon) | growth (HT29 colon) | growth (SNB-75 CNS) | growth (SNB-19 CNS) | growth (U251 CNS) | growth (PC-3 prostate) | growth (SK-MEL-5 melanoma) | growth (UACC-62 melanoma) | growth (LOX IMVI melanoma) | growth (SK-MEL-28 melanoma) |
| --- | --- | --- | --- | --- | --- | --- | --- | --- | --- | --- | --- | --- | --- | --- | --- | --- | --- | --- | --- | --- |
| Cc1ccc(C(C)C)c(OCc2ccc(C(=O)N/N=C/c3cccc(O)c3O)cc2)c1 | 33.6% | 4.92% (active) | 29.6% | 41.1% | 48.3% | 25.6% | 36.1% | 26% | 58.8% | 18.1% | 13.4% | 39.6% | 44.7% | 45.6% | 28.3% | 39.4% | 38.6% | 30.8% | -12.3% (active) | 42.8% |
| CCOc1ccc(N(C)c2ccc(/C=C/C3=[N+](C)c4ccccc4C3(C)C)cc2)cc1 | -3.68% (active) | 8.09% (active) | -73.8% (active) | -56.2% (active) | 35.8% | -78.9% (active) | -2.2% (active) | 30.5% | -16.4% (active) | 6.52% (active) | 18.9% | -25.1% (active) | 41.6% | 26.8% | -82.8% (active) | 0.484% (active) | 2.07% (active) | 28.5% | -48.1% (active) | 19% |
| O=C(/C(Br)=C/c1ccccc1)c1ccccc1 | 64.1% | -1.65% (active) | -36.9% (active) | 42.6% | -58.2% (active) | 78.9% | 103% | -41.7% (active) | -5.24% (active) | -95.4% (active) | -21.9% (active) | -66.2% (active) | 80.3% | 96.2% | 5.38% (active) | 87.8% | 84.9% | 8.01% (active) | -92.2% (active) | 42.8% |
| Cc1ccc(S(=O)(=O)N/N=C2\CC3CCC2C3)cc1 (stereo not given) | 114% | 103% | 102% | 111% | 112% | 113% | 86.6% | 97.6% | 114% | 104% | 96% | 108% | 85.7% | 101% | 96.8% | 95.8% | 99.8% | 103% | 103% | 109% |
| Clc1ccc(N/N=C(\c2ccccc2)c2ccccn2)nc1 | 22.7% | 7.96% (active) | 20% | 37% | 24.6% | 10.5% | 1.66% (active) | -0.842% (active) | -7.64% (active) | -6.53% (active) | 17.9% | 19.3% | 25.2% | 24.4% | 9.27% (active) | 28.6% | -36% (active) | -18.3% (active) | -1.02% (active) | 25.4% |
| CC(=O)c1ccc2c(c1)c1ccccc1n2C | 104% | 86.7% | 105% | 102% | 94.7% | 101% | 85.8% | 108% | 104% | 106% | 102% | 91.1% | 82.5% | 90.8% | 94.8% | 89.2% | 103% | 83.2% | 97.1% | 107% |
| Cc1cc2c(-c3nc4ccccc4[nH]3)c(O)c(O)cc2c(O)c1-c1c(C)cc2c(-c3nc4ccccc4[nH]3)c(O)c(O)cc2c1O | 16.6% | 6.02% (active) | -6.72% (active) | 23.3% | -8.07% (active) | 6.93% (active) | -17.5% (active) | -24.5% (active) | -3.19% (active) | -3.53% (active) | 11.9% | 10.5% | 5.43% (active) | 7.78% (active) | -58.7% (active) | 6.02% (active) | -8.04% (active) | -16.6% (active) | -26.5% (active) | 19.8% |
| CN1C(=O)C(=Cc2coc3ccc(Br)cc3c2=O)C(=O)N(C)C1=O | 103% | 127% | 139% | 97.6% | 93.6% | 97.6% | 120% | 100% | 101% | 99.8% | 105% | 108% | 105% | 105% | 104% | 89.3% | 93.8% | 83.4% | 101% | 103% |
| CC(=O)N(N=O)c1ccc([N+](=O)[O-])cc1Cl | 82.2% | 49.5% | 58.9% | 58.9% | 83.9% | 78.5% | 66.9% | 72.7% | 45.4% | 64.6% | 54.6% | 89.7% | 81.2% | 58.6% | 57.8% | 47.4% | 18.6% | 27.9% | 72.7% | 68.5% |
| Cc1ncc(C(=O)Nc2ccc(CN3CCN(C)CC3)c(C(F)(F)F)c2)cc1C#Cc1c(N)ncc2ccccc12 | -87.8% (active) | -73.2% (active) | -84.9% (active) | -96.6% (active) | -93.9% (active) | -54.4% (active) | -90.5% (active) | -98.5% (active) | -86% (active) | -86.1% (active) | -90.8% (active) | -89% (active) | -90.6% (active) | -100% (active) | -99.6% (active) | -76.7% (active) | -99.6% (active) | -82.3% (active) | -89.9% (active) | -96.5% (active) |
| CCC1(CC)C(OC)NC(Br)=C(C#N)C1(C#N)C(N)=O (stereo not given) | 97.5% | 91.5% | 137% | 102% | -5.04% (active) | 131% | 122% | 93.9% | 103% | -100% (active) | 114% | 105% | 99.3% | 110% | 104% | 107% | 109% | 99.5% | 101% | 114% |
| CC(O)CN(CCO)CCN(CCO)CC(C)O (stereo not given) | 106% | 107% | 106% | 115% | 93% | 107% | 94.2% | 94.8% | 108% | 106% | 101% | 100% | 98.7% | 105% | 106% | 106% | 106% | 101% | 98% | 106% |
| CC(=O)CCS(=O)c1ccccc1 (stereo not given) | 103% | 98.9% | 97.2% | 106% | 99.7% | 94.9% | 97.6% | 113% | 99.5% | 105% | 110% | 97.8% | 96% | 98.2% | 97.2% | 94.6% | 102% | 99.6% | 97.1% | 109% |
| O=C1N/C(=N\c2nnc(-c3ccc(O)cc3)s2)S/C1=C\c1ccccc1O | 95.2% | 103% | 82.8% | 99.4% | 113% | 90.7% | 94% | 101% | 102% | 91.1% | 93.3% | 115% | 78.5% | 93.8% | 101% | 87% | 99.7% | 97.6% | 93% | 106% |
| O=C(Nc1cccc(Cn2c(=O)[nH]c3ccc(Oc4ncccn4)cc3c2=O)c1)c1cc(Cl)cc(Cl)c1 | 68% | 4.32% (active) | 30.5% | 39.3% | 31.9% | 69.1% | 64.6% | 11.8% | 68.4% | 73% | 77.3% | 47.4% | 42.6% | 69.4% | 51.1% | 64.5% | 56.8% | 66.6% | 86.3% | 60.7% |
